Measurements: PubChem BioAssay (Tox21)
Results filed as inconclusive are left out. Activity calls are given as the source filed them. Calls come from the whole dose curve; as a rule, active = well fitted curve in the direction sought with a large enough effect in the repeat runs; inconclusive = weak or mixed curves; inactive = no such curve, though single readings can be large; an effect the other way counts as inactive or inconclusive.

Assays:
[1] = qHTS RealTime-Glo MT Cell Viability Assay in HepG2 cells - 40 hour (AID 1224870); note: nearly all actives have a fitted effect of over 50% in size
In short: (§1)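 HepG2 cells mixed with RealTime-Glo MT reagents (NanoLuc plus cell-permeant prosubstrate) were seeded at 600 cells/well, incubated 5 h at 37 C/5% CO2, then pinned with compounds in DMSO; nonlytic luminescence tracked viability during 40 h treatment.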

[2] = A CellTox Green Cytotoxicity Assay to monitor cytotoxicity in HEK293 cells - 40 hour (AID 1224871); note: nearly all actives have a fitted effect of over 45% in size; note: potency is the fitted concentration of half-maximal effect
In short: (§2)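 Cytotoxicity was tracked continuously in HEK293 cells by a DNA-binding dye excluded from viable cells. Compounds were transferred in DMSO 5 h after seeding; fluorescence was recorded at intervals up to 40 h.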

[3] = qHTS RealTime-Glo MT Cell Viability Assay in HEK293 cells - 16 hour (AID 1224872); note: nearly all actives have a fitted effect of over 50% in size; note: potency is the fitted concentration of half-maximal effect
In short: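 Quantitative high-throughput screen of the Tox21 10K library in HEK293: cells and RealTime-Glo reagents plated together, compound added at 5 h, luminescence monitored through 40 h at 37 C.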

[4] = qHTS RealTime-Glo MT Cell Viability Assay in HepG2 cells - 8 hour (AID 1224873); note: nearly all actives have a fitted effect of over 55% in size
In short: as §1

[5] = qHTS RealTime-Glo MT Cell Viability Assay in HEK293 cells - 40 hour (AID 1224874); conditions: RealTime-Glo luminescence; max response: active compounds read low; note: nearly all actives have a fitted effect of over 50% in size; note: potency is the fitted concentration of half-maximal effect
In short: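 Nonlytic bioluminescent viability monitoring. HEK293 at 600 cells/well with reagent; 5 h settle; compound transfer by pintool; plates held at 37 C and read at set time points.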

[6] = A CellTox Green Cytotoxicity Assay to monitor cytotoxicity in HEK293 cells - 24 hour (AID 1224875); note: nearly all actives have a fitted effect of over 45% in size; note: potency is the fitted concentration of half-maximal effect
In short: as §2

[7] = qHTS RealTime-Glo MT Cell Viability Assay in HepG2 cells - 32 hour (AID 1224877); note: nearly all actives have a fitted effect of over 55% in size
In short: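 Compound treatment began 5 h after plating HepG2 cells (600/well) with NanoLuc luciferase and prosubstrate. Plates stayed at 37 C for 40 h; luminescence was captured at six time points, 0 h through 40 h.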

[8] = A CellTox Green Cytotoxicity Assay to monitor cytotoxicity in HepG2 cells - 24 hour (AID 1224878); note: nearly all actives have a fitted effect of over 45% in size; note: potency is the fitted concentration of half-maximal effect
In short: (§3)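 Real-time, homogeneous cytotoxicity readout: dead-cell DNA staining by CellTox Green in HepG2 monolayers, fluorescence measured at timed intervals up to 40 h of continuous compound exposure.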

[9] = A CellTox Green Cytotoxicity Assay to monitor cytotoxicity in HepG2 cells - 40 hour (AID 1224879); note: nearly all actives have a fitted effect of over 40% in size; note: potency is the fitted concentration of half-maximal effect
In short: as §3

[10] = A CellTox Green Cytotoxicity Assay to monitor cytotoxicity in HepG2 cells - 16 hour (AID 1224876); note: nearly all actives have a fitted effect of over 45% in size
In short: as §3
% is set by controls: 0 for no effect and ±100 for the full control effect.

C1CSCCS1
inactive: Potency [1] | Potency [2] | Potency [3] | outcome [4] | max response [5] -4.02% | Potency [6] | Potency [7] | Potency [8] | Potency [9]

CNCCC(Oc1ccccc1OC)c1ccccc1 (centres undefined)
inactive: Potency [1] | Potency [2] | Potency [3] | outcome [4] | max response [5] -21.1% | Potency [6] | Potency [7] | Potency [8] | Potency [9]

N#CSCC(=O)O
inactive: Potency [1] | Potency [2] | Potency [3] | outcome [4] | max response [5] 0.0274% | Potency [6] | Potency [7] | Potency [8] | Potency [9]

CCCCCCCCCCCCOCCOS(=O)(=O)O
active: Potency [2] 24.5 µM | Potency [6] 24.5 µM | Potency [8] 49 µM | Potency [9] 54.9 µM
inactive: Potency [1] | Potency [3] | outcome [4] | Potency [7]

CC1(C)O[C@@H]2C[C@H]3[C@@H]4CCC5=CC(=O)CC[C@]5(C)[C@@]4(F)[C@@H](O)C[C@]3(C)[C@]2(C(=O)CCl)O1
inactive: Potency [1] | Potency [2] | Potency [3] | outcome [4] | Potency [6] | Potency [10] | Potency [7] | Potency [8] | Potency [9]

CCCCCCCCCC/C=C/C#N
inactive: Potency [1] | Potency [2] | Potency [3] | outcome [4] | max response [5] 4.49% | Potency [6] | Potency [7] | Potency [8] | Potency [9]

COc1cc(N)c(Cl)cc1C(=O)NC1CCN(Cc2ccccc2)CC1
inactive: Potency [1] | Potency [2] | outcome [4] | Potency [6] | Potency [7] | Potency [8]
active: Potency [3] 19 µM | Potency [5] 19 µM

Oc1ccccc1F
inactive: Potency [1] | Potency [2] | Potency [3] | outcome [4] | max response [5] 16.1% | Potency [6] | Potency [7] | Potency [8] | Potency [9]

CN1CCN(C2=Nc3cc(F)ccc3Cc3ccccc32)CC1
inactive: Potency [1] | Potency [2] | Potency [3] | outcome [4] | Potency [6] | Potency [7] | Potency [8] | Potency [9]

CN(C)Cc1ccccc1
inactive: Potency [1] | Potency [2] | Potency [3] | outcome [4] | max response [5] 7.47% | Potency [6] | Potency [7] | Potency [8] | Potency [9]

CCOC(=O)CS
inactive: Potency [1] | Potency [2] | Potency [3] | outcome [4] | max response [5] -5.88% | Potency [6] | Potency [7] | Potency [8] | Potency [9]

CC(=O)OC(C)OC(C)=O
inactive: Potency [1] | Potency [2] | Potency [3] | outcome [4] | max response [5] 0.965% | Potency [6] | Potency [7] | Potency [8]

CC(C)(C)c1ccc(OC(=O)c2ccccc2O)cc1
inactive: Potency [1] | Potency [2] | Potency [3] | outcome [4] | max response [5] -15.3% | Potency [6] | Potency [7] | Potency [8] | Potency [9]

C[C@]12CCC(=O)C=C1CC[C@@H]1[C@@H]2CC[C@@]2(C)[C@H]1CC[C@]2(O)C(=O)CO
inactive: Potency [1] | Potency [2] | Potency [3] | outcome [4] | Potency [6] | Potency [10] | Potency [7] | Potency [8] | Potency [9]

CCCOCCC
inactive: Potency [1] | Potency [2] | Potency [3] | outcome [4] | max response [5] 23.9% | Potency [6] | Potency [7] | Potency [8] | Potency [9]

Cc1cc(S(=O)(=O)O)c(N)cc1Cl
inactive: Potency [1] | Potency [2] | Potency [3] | outcome [4] | max response [5] -1.1% | Potency [6] | Potency [7] | Potency [8] | Potency [9]

CCN(O)CC
inactive: Potency [1] | Potency [2] | Potency [3] | outcome [4] | max response [5] 12.4% | Potency [6] | Potency [7] | Potency [8] | Potency [9]
